The values below come from PubChem BioAssay (NCI).

Common to all, as to assay: NCI-60 one-dose screen, 48 h (100 = growth as untreated, 0 = no growth, -100 = all killed)
One test has as its system RPMI-8226 leukemia. To be noted: 10 µM unless noted.
A further test deals with OVCAR-8 ovarian. The note with it: 10 µM unless noted.
The test system of the next test is OVCAR-5 ovarian. The note with it: 10 µM unless noted.
For a further test, the system named is IGROV1 ovarian. The note with it: 10 µM unless noted.
The next test deals with OVCAR-3 ovarian. To be noted: 10 µM unless noted.
For the next test, the system named is HS 578T breast. To be noted: 10 µM unless noted.
A further test concerns NCI/ADR-RES ovarian. To be noted: 10 µM unless noted.
The test system of another test is T-47D breast. To be noted: 10 µM unless noted.
The next test concerns BT-549 breast. To be noted: 10 µM unless noted.
A further test relates to MDA-MB-435 melanoma. The note with it: 10 µM unless noted.
For a further test, the system named is SW-620 colon. To be noted: 10 µM unless noted.
A further test relates to MCF7 breast. To be noted: 10 µM.
A further test concerns HCT-116 colon. To be noted: 10 µM unless noted.
The next test deals with HCC-2998 colon. To be noted: 10 µM unless noted.
For the next test, the system named is KM12 colon. The note with it: 10 µM unless noted.
Another test concerns SK-OV-3 ovarian. To be noted: 10 µM unless noted.

About 83,000 compounds went through this panel and 20% of them were active in at least one assay; those are over-represented in the sample as a whole.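 48-hour exposure, single concentration, 96-well plates; percent growth endpoint where 0 means no net growth. Active: below 10.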 A number with no mark means an inactive call. The source made the active and inactive calls.

For the compound `COc1cc(-c2c3c(c(Br)n2Cc2ccccc2)-c2nc(N)sc2CC3)cc(OC)c1OC`, the growth is 71.9% in the test with RPMI-8226 leukemia; 89.2% in the test with OVCAR-8 ovarian; 107% in the test on OVCAR-5 ovarian; 110% in the test with IGROV1 ovarian; 95.6% with OVCAR-3 ovarian; 80% in the test on HS 578T breast. In addition, the growth is 87.4% in the test on NCI/ADR-RES ovarian; 63.8% in the test on T-47D breast; 94.1% in the test with BT-549 breast; 35.8% in the test with MDA-MB-435 melanoma; 74.9% with SW-620 colon; 61.4% in the test on MCF7 breast. Besides, the growth in the test on HCT-116 colon was 69.2%; with HCC-2998 colon, 96.3%; with KM12 colon, 88.6%.

Take `COc1ccc(/C=C2\SC(=Nc3ccccc3)NC2=O)cc1`: the growth in the test with RPMI-8226 leukemia is -50.9% (active); in the test with OVCAR-8 ovarian, -81.2% (active); in the test on OVCAR-5 ovarian, -77.8% (active); in the test with IGROV1 ovarian, -78.2% (active); in the test on OVCAR-3 ovarian, -69.4% (active); in the test with HS 578T breast, -47.5% (active). Besides, the growth with NCI/ADR-RES ovarian was -8.71% (active); with T-47D breast, -72.8% (active); in the test with BT-549 breast, -72.2% (active); in the test with SW-620 colon, -74.2% (active); in the test with MCF7 breast, -85% (active); in the test on HCT-116 colon it was -82.2% (active). Also, the growth was -87.5% (active) in the test on HCC-2998 colon and -89.6% (active) with KM12 colon.

Take `COc1cc(C2C3=C(COC3=O)N(CCO)c3cc4c(cc32)CCC4)cc(OC)c1O` (stereo not drawn): the growth in the test with RPMI-8226 leukemia is 32.2%; with OVCAR-8 ovarian it was 22.6%; in the test on OVCAR-5 ovarian, 56.6%; in the test on SK-OV-3 ovarian it was 37.7%; in the test on IGROV1 ovarian, 17.5%; in the test on OVCAR-3 ovarian, -35.5% (active). For the same compound, the growth in the test with HS 578T breast was 32%; in the test on NCI/ADR-RES ovarian it was 52.8%; in the test with T-47D breast it was 46.4%; in the test with MDA-MB-435 melanoma, -26.8% (active); in the test with SW-620 colon, 12.1%; with HCT-116 colon it was 8.94% (active). The growth with HCC-2998 colon is -22.4% (active); in the test on KM12 colon, -20.6% (active).

`CCOC(=O)c1ccc(N=Cc2sc(=O)[nH]c2O)cc1`: the growth with RPMI-8226 leukemia was 101%; in the test on OVCAR-8 ovarian, 92.1%; in the test on OVCAR-5 ovarian, 102%; with SK-OV-3 ovarian it was 91.6%; with OVCAR-3 ovarian, 103%; in the test with HS 578T breast, 88.1%. Besides, the growth in the test with NCI/ADR-RES ovarian is 96.8%; in the test on T-47D breast it was 92.3%; in the test with BT-549 breast it was 101%; in the test on MDA-MB-435 melanoma it was 103%; in the test on SW-620 colon, 100%; in the test on MCF7 breast, 92%. Moreover, the growth is 107% in the test on HCT-116 colon, 101% with HCC-2998 colon and 103% in the test on KM12 colon.

Regarding `CCN(CC)c1cc(C)c2cc(NC(=O)c3cccc(OC)c3)ccc2n1`, the growth in the test with RPMI-8226 leukemia is 7.5% (active); in the test on OVCAR-8 ovarian, 74.8%; in the test on OVCAR-5 ovarian, 98.3%; in the test with IGROV1 ovarian, 98.4%; with OVCAR-3 ovarian it was 74.8%; with HS 578T breast it was 58.3%. Moreover, the growth with NCI/ADR-RES ovarian is 80.5%; in the test with T-47D breast, 70.8%; with MDA-MB-435 melanoma, 74.2%; in the test with SW-620 colon, 64.9%; with MCF7 breast, 73.1%; with HCT-116 colon it was 70.1%. The values for the growth with HCC-2998 colon and with KM12 colon were 91.3% and 88.5%, respectively.

In the case of `O=C(Nc1ccccc1O)c1ccc(-c2ccc(Cl)cc2Cl)o1`, the growth in the test on RPMI-8226 leukemia was 74.1%; in the test on OVCAR-8 ovarian, 94.3%; with OVCAR-5 ovarian, 99.2%; in the test with IGROV1 ovarian, 88.3%; in the test on OVCAR-3 ovarian, 85.6%; in the test on HS 578T breast, 93.8%. The growth was 90.3% in the test on NCI/ADR-RES ovarian; 77.2% in the test on T-47D breast; 91.7% in the test on BT-549 breast; 96.9% in the test on MDA-MB-435 melanoma; 101% in the test on SW-620 colon; 87.5% in the test on MCF7 breast. For the same compound, the values for the growth in the test with HCT-116 colon, in the test on HCC-2998 colon and in the test on KM12 colon were 68.7%, 96.5% and 78.8%, respectively.

With `O=C(Nc1ccc(Cl)cc1)N1CCN(c2ccc3nncn3n2)CC1`, the growth is -20.9% (active) in the test on RPMI-8226 leukemia; 30.5% with OVCAR-8 ovarian; 87.2% with OVCAR-5 ovarian; -3.29% (active) with SK-OV-3 ovarian; -7.82% (active) in the test on OVCAR-3 ovarian; -40.7% (active) in the test on HS 578T breast. In addition, the growth was 63.2% in the test with NCI/ADR-RES ovarian; -54.9% (active) in the test on T-47D breast; 43.4% with BT-549 breast; -81.4% (active) with MDA-MB-435 melanoma; -88% (active) in the test with SW-620 colon; -53.4% (active) in the test with MCF7 breast. Besides, the growth in the test with HCT-116 colon is -83.4% (active); with HCC-2998 colon, -33.6% (active); in the test with KM12 colon, -40.8% (active).

Take `O=C(CSc1ccc2nnc(-c3cccc(F)c3)n2n1)Nc1ccc2c(c1)OCO2`: the growth in the test on RPMI-8226 leukemia was 52.3%; with OVCAR-8 ovarian, 53.4%; in the test on OVCAR-5 ovarian, 113%; with SK-OV-3 ovarian, 100%; in the test with IGROV1 ovarian it was 54.8%; in the test on OVCAR-3 ovarian, 48.3%. In addition, the growth was 76.4% in the test with HS 578T breast; 48.4% with NCI/ADR-RES ovarian; 56.2% in the test with T-47D breast; 88.3% in the test on BT-549 breast; 89.5% with MDA-MB-435 melanoma; 92.8% in the test on SW-620 colon. Further, the growth in the test with MCF7 breast was 36.4%; in the test on HCT-116 colon it was 62.1%; with HCC-2998 colon it was 109%; in the test on KM12 colon, 73.5%.
